Results taken from publication PMC5540273 (PLoS ONE, 2017).

Experiments:
Conditions in all cases: concentration: 1 μM, replicates: in singlicate; n = 1
[1] = test system: T1, ASK2
T1 construct: gene MAP3K6

[2] = test system: AURKA
[3] = test system: AURKB
[4] = test system: AURKC
[5] = test system: AXL
[6] = test system: T2, BIKE
T2 construct: gene BMP2K

[7] = test system: BLK
[8] = test system: BMPR1A
[9] = test system: BMPR1B
[10] = test system: BMPR2
[11] = test system: BMX
[12] = test system: BRAF
[13] = test system: T3, BRK
T3 construct: gene PTK6

[14] = test system: BRSK1
[15] = test system: BRSK2
[16] = test system: BTK
[17] = test system: BUB1
[18] = test system: CAMK1B
[19] = test system: CAMK1D
[20] = test system: CAMK1G
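Note: KINOMEscan kinase panel screen.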

Structure (SMILES)	%Inh [1]	%Inh [2]	%Inh [3]	%Inh [4]	%Inh [5]	%Inh [6]	%Inh [7]	%Inh [8]	%Inh [9]	%Inh [10]	%Inh [11]	%Inh [12]	%Inh [13]	%Inh [14]	%Inh [15]	%Inh [16]	%Inh [17]	%Inh [18]	%Inh [19]	%Inh [20]
CCn1c(-c2nonc2N)nc2c(-c3ccccc3)ncc(OCCCN)c21.O=C(O)C(F)(F)F.O=C(O)C(F)(F)F [GSK260205]	0%	0%	36%	0%	0%	8%	20%	0%	0%	2%	0%	0%	0%	0%	0%	0%	96.2%	7%	6%	4%
CN(c1ccc2c(c1)nc(NCc1ccccc1)n2C)c1ccnc(Nc2ccc(CS(C)(=O)=O)cc2)n1.Cl [GW811603]	0%	87%	79%	63%	85%	24%	39%	0%	4%	22%	0%	96.8%	79%	0%	0%	64%	0%	46%	5%	0%
Nc1ncc(-c2cn[nH]c2)c2scc(-c3ccc4c(c3)CCN4C(=O)Cc3ccccc3)c12 [GSK2593067]	21%	13%	98.6%	87%	98.8%	67%	96%	0%	0%	0%	31%	0%	96.1%	0%	0%	0%	11%	0%	11%	19%
COc1ccc(NC(=O)c2ccoc2)cc1-c1ccc(C(=O)NCC2CC2)cc1 [GW810437]	0%	1%	33%	0%	0%	0%	21%	7%	2%	46%	3%	0%	0%	0%	4%	0%	2%	19%	0%	9%
Cl.Cl.NC(CNC(=O)c1cc(Br)c(-c2ccnc3[nH]ccc23)s1)c1ccccc1 (stereo not shown) [GSK1322949]	20%	67%	35%	95.2%	90.8%	100%	44%	0%	12%	58%	5%	0%	0%	50%	40%	0%	77%	34%	63%	27%
O=C1NC(=O)C(c2ccccc2Cl)=C1Nc1cccc(Cl)c1 [SB-342409]	0%	0%	22%	0%	0%	15%	2%	0%	0%	0%	19%	0%	22%	0%	0%	0%	22%	3%	21%	18%
O=C(Nc1n[nH]c2nc(-c3cccc(O)c3)ccc12)C1CC1 [SB-711805]	0%	9%	19%	23%	12%	34%	0%	8%	86%	34%	4%	46%	0%	53%	17%	0%	0%	0%	19%	0%
CNc1nccc(-c2ccc3c(N)n[nH]c3c2)n1 [GSK2206003]	0%	8%	0%	46%	0%	94.1%	54%	7%	71%	6%	2%	0%	10%	22%	15%	3%	71%	0%	28%	22%
N#Cc1cnc2cc(-c3cnc(CNCCN4CCOCC4)s3)ccc2c1Nc1ccc(Oc2ccccc2)cc1 [GW664114]	9%	0%	39%	25%	98%	9%	99%	0%	0%	8%	62%	0%	0%	0%	44%	93.9%	37%	24%	12%	24%
Fc1cc(Cl)ccc1Nc1ccnc2cc(-c3ccc(CN4CCSCC4)o3)ccc12 [GW560106]	0%	100%	0%	18%	33%	4%	97.7%	14%	45%	5%	20%	2%	92.3%	0%	0%	37%	38%	10%	11%	0%
Nc1ncnc2scc(-c3ccc(NC(=O)Cc4cc(F)ccc4F)cc3)c12.O=C(O)C(F)(F)F [SB-731254-M]	21%	53%	98.6%	45%	36%	7%	36%	22%	10%	0%	0%	4%	6%	2%	38%	0%	0%	0%	11%	15%
COc1cc(Nc2nccc(N3CCC(NC(=O)Nc4ccc5c(c4)OCO5)C3)n2)cc(OC)c1OC (stereo not shown) [GSK1379766]	12%	86%	69%	90.1%	0%	74%	0%	0%	0%	30%	0%	12%	0%	0%	0%	0%	43%	34%	19%	9%
CCNC(=O)/C=C/c1n[nH]c2cc(Sc3ccccc3C(=O)NC)ccc12	0%	86%	97.4%	84%	76%	48%	7%	12%	30%	1%	18%	11%	15%	38%	24%	0%	48%	9%	22%	20%
Cc1ccccc1CC(=O)N1CCc2cc(-c3cn(C)c4ncnc(N)c34)ccc21 [GSK2603346]	6%	27%	92%	100%	98.7%	82%	49%	0%	0%	0%	2%	0%	71%	0%	0%	0%	10%	0%	13%	19%
Cc1ccc(O)cc1Nc1ccnc2cc(-c3ccc(CN4CCCCC4)o3)ccc12 [GW557777]	0%	0%	0%	15%	0%	4%	99.7%	61%	99.9%	0%	50%	22%	99.5%	0%	0%	19%	0%	0%	4%	6%
CN(c1ccc(F)c(NC(=O)c2cccc(OC(C)(C)C#N)c2Cl)c1)c1ccc2nc(NC(=O)C3CC3)sc2n1	6%	22%	4%	0%	6%	0%	96.3%	0%	0%	0%	0%	94%	0%	4%	0%	22%	34%	0%	0%	2%
Cc1nn2c(=O)cc(N3CCO[C@H](C)C3)nc2n1Cc1cccc(Cl)c1Cl [GSK2373693]	0%	35%	17%	6%	4%	17%	17%	35%	0%	35%	15%	2%	13%	3%	0%	0%	28%	42%	9%	0%
CC(C)(C)c1ccc(C(=O)Nc2cn3cc(-n4ccnc4)ccc3n2)cc1	6%	0%	24%	0%	0%	0%	0%	3%	0%	8%	0%	19%	15%	31%	0%	0%	7%	0%	6%	7%
Cl.Cl.NCC(NC(=O)c1cc(-c2cccnc2)c(-c2ccnc3[nH]ccc23)s1)c1ccccc1 (stereo not shown) [GSK1323434]	16%	15%	19%	36%	23%	63%	40%	0%	51%	5%	36%	21%	7%	5%	0%	0%	77%	7%	18%	3%
Cn1cc(-c2cnc(N)c3c(-c4ccc5c(c4)CCN5C(=O)Cc4ccccc4)csc23)cn1 [GSK2593074]	17%	24%	97.8%	92.2%	95.9%	0%	93%	1%	6%	6%	57%	0%	92.2%	0%	7%	0%	0%	0%	11%	0%
